The structures appear in SMILES notation. Results filed as inconclusive are left out. Unmarked numbers belong to inactive results. The source made the active and inactive calls. The call rests on the fitted dose curve; in most records, active means well fitted inhibition curve with a large enough effect; inconclusive means small, poorly fitted or top-dose-only effect; inactive means flat fitted curve, though single readings scatter.

From PubChem BioAssay (NCATS) come the findings set out here.
Potency means the concentration at half of the fitted maximal effect.

The assay is described as follows: BET inhibitor-based combinations targeting novel dependencies in MECOM-rearranged (r) AML: AML-194 cell line (AID 2202237; further: nearly all actives have a fitted effect of over 40% in size;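 on viability (% of control): plate controls were vehicle wells for no effect and wells without cells for full effect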). Particulars: AML-194 (MECOM-r AML) viability, CellTiter-Glo, 48 h; series mostly up to 46 µM; viability (% of control): at the top concentration. The procedure, abridged:
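500 cells/well; 11-pt dose curve; 48 h, standard incubator; CellTiter-Glo luminescence after 15 min RT; DMSO/empty-well normalization; AUC plus Z-AUC (mean-centered within each line).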
Background: In ATP-based viability assays light output follows the ATP content of the culture.
For `CNC(=O)c1c(-c2ccc(F)cc2)oc2cc(N(CCO)S(C)(=O)=O)c(C3CC3)cc12`, the “viability (% of control)” value was 98.5%.
As for `CN1C(=O)N[C@@H](Cc2c[nH]c3c(Cl)cccc23)C1=O`, the “viability (% of control)” value is 96.5%.
`CC[C@@H]1C(=O)N(C)c2cnc(Nc3ccc(C(=O)NC4CCC(N5CCN(CC6CC6)CC5)CC4)cc3OC)nc2N1C(C)C` (stereo partly drawn): the Potency is 0.0934 µM (active).
Regarding `C[C@@H]1CN(Cc2ccc(F)cc2)[C@@H](C)CN1C(=O)c1cc2c(C(=O)C(=O)N(C)C)cn(C)c2cc1Cl`, the “viability (% of control)” value is 95.2%.
Consider `CN1CCN(c2ccc(OC(F)(F)F)c(Nc3ncc4c(n3)-c3c(c(C(N)=O)nn3CCO)CC4)c2)CC1`, for which the Potency was 0.332 µM (active).
On the same count and under the same terms, for `Cc1ccc2c(c1)C(=O)[C@]1(O)CCN(c3ccccc3)C1=N2` the value was 16.6 µM (active).
For `C=CC(=O)Nc1cccc(Sc2nc(Nc3ccc(N4CCN(C)CC4)cc3)ncc2Cl)c1`, the Potency is 10.5 µM (active).
The same measure, in the same setting: for `CC(C)c1nn(-c2c(Cl)cccc2Cl)c2nc(Cc3ccc(OCCO)cc3)[nH]c(=O)c12` the value was 0.0468 µM (active).
Regarding `COc1ccc(-c2c(-c3ccc(O)cc3O)n[nH]c2C)cc1`, the “viability (% of control)” value is 72.3%.
Same read-out and setting: for `CC(C)[C@H](CO)Nc1nc(Nc2ccc(C(=O)O)c(Cl)c2)c2ncn(C(C)C)c2n1` the value was 99.9%; for `FC(F)(F)c1ccc(/C=C/c2nc(COc3ccc(CCCCn4ccnn4)cc3)co2)cc1`, 90.3%.
With `CC[C@H](NC(=O)[C@H](CS(=O)(=O)CC1CC1)N[C@@H](c1ccc(F)cc1)C(F)(F)F)C(=O)C(=O)NC1CC1`, the “viability (% of control)” value is 104%.
With `O=C(Nc1ccc(Oc2ccnc3[nH]ccc23)c(F)c1)c1cccn(-c2ccc(F)cc2)c1=O`, the Potency is 8.33 µM (active).
